# Laboratory results taken from the supplement of paper PMC12636033.
# ± gives the standard deviation of the averaged measurements. Over roughly 33,000 sequences, “E-score (rank enrichment, -0.5 to 0.5)” has its median near -0.0075; the highest 2% begin near 0.23. The list comes from a sample in which the highest values are over-represented; it also holds similar and randomly drawn sequences.
# Test system: WT Max(13-93) synthetic (M65Nle)
# Assay: PBM 8-mer E-score (E-score (rank enrichment, -0.5 to 0.5)); higher = stronger preferential binding
# Experimental: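 Protein binding microarray (universal PBM chip covering all 10-mers in fixed probe flanks) with chemically synthesized human Max(13-93) bHLH-LZ analogs (not full-length Max) bearing noncanonical residues (hArg, Tha, Aib, Nle at 65) and aromatic Cys staples. Read-out per 8-mer (and its reverse complement): E-score (rank-based enrichment, -0.5 to 0.5) and Z-score of median probe intensity.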
row,Sequence,PBM 8-mer E-score
1,AAGAGATC,-0.149 ± 0.086
2,CAATAATG,0.0933 ± 0.042
3,TGGAAAAA,0.0641 ± 0.057
4,ATCACGTA,0.174 ± 0.1
5,AAAACAAT,0.259 ± 0.0082
6,ACCATTCC,0.00607 ± 0.099
7,AGATTTAC,0.119 ± 0.041
8,GATATTAC,0.237 ± 0.02
9,CCAATCAC,0.158 ± 0.025
10,ACGCATGG,0.243 ± 0.026
11,ACTGTGCA,-0.0882 ± 0.057
12,GATGTTGA,0.0902 ± 0.11
13,GTTTTAAA,0.0916 ± 0.047
14,AGAATAAT,0.177 ± 0.0073
15,AGAGTGAA,-0.133 ± 0.058
16,ACATGAAT,0.245 ± 0.071
17,GATGTGAC,-0.231 ± 0.026
18,AATACCAC,0.232 ± 0.0071
19,ACTTGCTA,0.0291 ± 0.18
20,TCCGGTCA,-0.19 ± 0.054
21,CGTGTATA,0.266 ± 0.0089
22,ATAAATAA,0.157 ± 0.031
23,GATAACAA,0.0563 ± 0.033
24,AAATGGTA,0.253 ± 0.056
25,CCCGCCCG,0.025 ± 0.078

row,Sequence,PBM 8-mer E-score
1,CAAACACA,0.2434 ± 0.00028
2,CACGTATG,0.0325 ± 0.16
3,CACGACCC,-0.0381 ± 0.027
4,CTTATAGC,-0.0275 ± 0.032
5,CAGAGAAC,-0.0299 ± 0.06
6,AATATATT,0.197 ± 0.047
7,AAATCTCG,0.017 ± 0.054
8,ATGCGCAA,0.1417 ± 0.00042
9,CAAATTCA,-0.0652 ± 0.032
10,GTTACATA,0.113 ± 0.0025
11,ATTAAAGC,0.133 ± 0.061
12,ACGAAATG,0.158 ± 0.068
13,CTCCCAGA,-0.18 ± 0.049
14,TGTGTTAA,0.226 ± 0.034
15,AGCGGAAA,-0.00668 ± 0.13
16,CTAACGCA,0.12 ± 0.0043
17,CATATAAG,0.21 ± 0.012
18,GATGCGTA,0.0564 ± 0.052
19,ATGTTATG,0.251 ± 0.084
20,CGATATAA,0.281 ± 0.046
21,ATATTATG,0.242 ± 0.0093
22,GTTTCGTA,0.0743 ± 0.067
23,CATAAGCG,-0.0132 ± 0.16
24,CTAAACAA,0.0536 ± 0.046
25,CTGGATAA,-0.0145 ± 0.043

row,Sequence,PBM 8-mer E-score
1,CGCGTGTA,0.29 ± 0.052
2,GTATGTTA,0.164 ± 0.091
3,ACATAAAG,0.197 ± 0.04
4,ATGCATGG,0.156 ± 0.079
5,AACAATAA,0.213 ± 0.15
6,ATGTAACA,0.239 ± 0.027
7,ACGCATGC,0.281 ± 0.04
8,TCATACGA,0.115 ± 0.021
9,AACCACAC,0.173 ± 0.0082
10,ATGCTTTC,0.174 ± 0.051
11,CCTTTTTA,0.171 ± 0.029
12,ATTTCTAG,0.0411 ± 0.07
13,CTATTTTA,0.0787 ± 0.12
14,TATGTCAA,0.287 ± 0.054
15,AAGGCGTC,-0.0911 ± 0.022
16,TCTCGGAA,-0.232 ± 0.095
17,CATTCGCG,0.0727 ± 0.022
18,ATGCGATG,0.054 ± 0.083
19,AAATATGA,0.261 ± 0.023
20,CGTGTGCC,0.146 ± 0.14
21,GCCCCGCC,0.172 ± 0.053
22,GGACCGAC,-0.168 ± 0.097
23,AAACACGT,0.329 ± 0.093
24,ATGTTTCC,0.225 ± 0.092
25,ACTGTGTC,-0.00876 ± 0.03

row,Sequence,PBM 8-mer E-score
1,ATACTCCC,0.0233 ± 0.061
2,ATATAAAT,0.26 ± 0.013
3,AAAATAGG,0.031 ± 0.16
4,GCGTGTCA,0.223 ± 0.019
5,ATTAAACC,0.0834 ± 0.057
6,CATATAAA,0.295 ± 0.098
7,CGTGTTTA,0.274 ± 0.019
8,CAGTCTGC,-0.0522 ± 0.01
9,GGTATACA,0.0958 ± 0.069
10,ACACATGT,0.359 ± 0.025
11,AAATATAC,0.199 ± 0.028
12,ACATCTCA,0.146 ± 0.089
13,AGCTAACT,-0.0391 ± 0.11
14,AGGTGACC,-0.1467 ± 0.00024
15,AAGATATA,0.253 ± 0.046
16,GTATTGAA,0.119 ± 0.057
17,CAAAACGA,0.0654 ± 0.066
18,GTATGATA,0.235 ± 0.0072
19,TACGCCAA,0.0646 ± 0.021
20,CGCTTCTA,-0.0256 ± 0.055
21,ACTCTTAC,0.0838 ± 0.051
22,AAACATGT,0.315 ± 0.018
23,CAGATATA,0.108 ± 0.023
24,ATTAACGG,0.153 ± 0.089
25,AAGATACA,0.258 ± 0.015

row,Sequence,PBM 8-mer E-score
1,ACGTATTA,0.165 ± 0.11
2,CCACATGG,0.366 ± 0.0054
3,GCGGTGAC,-0.146 ± 0.14
4,ACAAAGAT,0.0862 ± 0.049
5,GTATTTTA,0.0179 ± 0.13
6,GGTGTAGA,0.0276 ± 0.032
7,GCGTGTCC,0.127 ± 0.037
8,ATCAATTA,0.225 ± 0.04
9,GACAATTA,-0.0274 ± 0.019
10,CGCACAGA,-0.00527 ± 0.17
11,GCCTACAC,-0.0291 ± 0.029
12,ATAGGCTA,0.00221 ± 0.094
13,ATTTTCGG,0.129 ± 0.056
14,CACGTGGC,0.4858 ± 0.0018
15,CACGTAAA,0.13 ± 0.054
16,CCGACCGA,-0.158 ± 0.039
17,AGTTTAAA,0.164 ± 0.0074
18,AGCCCGTC,-0.151 ± 0.071
19,CAGCGGGA,-0.165 ± 0.016
20,CGACATGC,0.18 ± 0.013
21,TACTTGGA,0.0409 ± 0.043
22,TAATGACA,0.256 ± 0.013
23,GATAATTA,0.157 ± 0.17
24,ACATGTGG,0.36 ± 0.049
25,ATAAATTG,0.0667 ± 0.085

row,Sequence,PBM 8-mer E-score
1,GTATTACA,0.245 ± 0.00083
2,AACAATAT,0.252 ± 0.089
3,TATTGGCA,0.243 ± 0.034
4,GAGAAATA,0.0631 ± 0.15
5,ACCATCCA,0.0359 ± 0.035
6,AGTGCCTG,-0.101 ± 0.011
7,ACCATGTG,0.442 ± 0.0045
8,ATGGCTAG,0.0642 ± 0.13
9,ACGTAACT,-0.0612 ± 0.056
10,CTATACAG,0.0775 ± 0.017
11,AAATGGGC,-0.1 ± 0.011
12,ATCCACAT,0.287 ± 0.022
13,TTATTAAA,0.131 ± 0.26
14,AGGCGCTG,-0.0811 ± 0.026
15,CATGTAGA,0.193 ± 0.018
16,CAATAAAC,0.139 ± 0.04
17,CAGGTGCG,-0.186 ± 0.068
18,ACTAGTAT,0.184 ± 0.02
19,AAACAAAA,0.284 ± 0.023
20,ACACGACC,0.0326 ± 0.019
21,GGCTGGAA,-0.0381 ± 0.036
22,TGGTAAAA,0.0895 ± 0.03
23,ACTGCAAT,-0.0126 ± 0.077
24,AGATCTAG,-0.118 ± 0.06
25,ACGCGTGA,0.219 ± 0.081

row,Sequence,PBM 8-mer E-score
1,ATCACGTC,0.167 ± 0.0029
2,ATGTTAAG,0.107 ± 0.028
3,ACATACAC,0.139 ± 0.048
4,TACATACA,0.275 ± 0.015
5,CCAGCATA,0.0104 ± 0.015
6,GGCAAGAA,0.127 ± 0.016
7,AACATACC,0.0333 ± 0.06
8,CCGTGGCG,-0.147 ± 0.07
9,AACATAGT,0.0321 ± 0.091
10,GACACCGC,-0.206 ± 0.08
11,AGGTGGGA,0.0263 ± 0.046
12,GATTATTA,0.146 ± 0.14
13,CCTCGACC,-0.128 ± 0.09
14,AGATTATG,-0.178 ± 0.043
15,CACGCGGA,0.351 ± 0.014
16,CGATCCAG,-0.318 ± 0.024
17,ACACGACT,0.123 ± 0.049
18,CGAGCGAG,0.0998 ± 0.018
19,AACGTGTG,0.178 ± 0.016
20,GTCGACAA,0.0204 ± 0.0078
21,CGCATGCG,0.277 ± 0.018
22,AATTAAGC,0.0692 ± 0.079
